From PubChem BioAssay AID1159580 (chemical genetic matrix, 2015)
Several values for one entry are separate records, joined by “and”; a condition that tells them apart may be missing. Equal values may be shown once. The whole screen tested about 5,500 compounds, of which about 2,000 (36%) were called active. About 18% were inconclusive and are not listed. No stated cut-off is given here; in the data, active means normalized growth mostly below about 0.91 (no sharp cut-off); inconclusive means no clear call, values can overlap the other calls; inactive means mostly above about 0.92. This is one part of the list.

Test: chemical genetic growth profiling, strain panel (AID 1159580);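 further: tested at 20 µM; growth read once vehicle control cultures reached saturation at 30 °C; 1 = growth at the plate median or of vehicle wells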
Conditions: growth OD
[1] = S. cerevisiae deletion strains, locus YBR021W, strain FUR4, stronger effect = lower value
[2] = S. cerevisiae deletion strains, locus YBR229C, strain ROT2, stronger effect = lower value
[3] = S. cerevisiae deletion strains, locus YCL029C, strain bik1, stronger effect = lower value
[4] = S. cerevisiae deletion strains, locus YDL035C, strain GPR1, stronger effect = lower value
[5] = S. cerevisiae deletion strains, locus YDL074C, strain BRE1, stronger effect = lower value
[6] = S. cerevisiae deletion strains, locus YDL101C, strain DUN1, stronger effect = lower value
[7] = S. cerevisiae deletion strains, locus YDL185W, strain tfp1, stronger effect = lower value
[8] = S. cerevisiae deletion strains, locus YDL192W, strain arf1, stronger effect = lower value
[9] = S. cerevisiae deletion strains, locus YDR101C, strain arx1, stronger effect = lower value
[10] = S. cerevisiae deletion strains, locus YDR150W, strain NUM1, stronger effect = lower value
[11] = S. cerevisiae deletion strains, locus YDR162C, strain NBP2, stronger effect = lower value
[12] = S. cerevisiae deletion strains, locus YDR318W, strain mcm21, stronger effect = lower value
[13] = S. cerevisiae deletion strains, locus YDR388W, stronger effect = lower value
[14] = S. cerevisiae deletion strains, locus YDR502C, strain sam2, stronger effect = lower value
[15] = S. cerevisiae deletion strains, locus YEL061C, strain CIN8, stronger effect = lower value
[16] = S. cerevisiae deletion strains, locus YER110C, stronger effect = lower value
[17] = S. cerevisiae deletion strains, locus YER155C, strain BEM2, stronger effect = lower value
[18] = S. cerevisiae deletion strains, locus YER167W, strain BCK2, stronger effect = lower value
[19] = S. cerevisiae deletion strains, locus YGL078C, strain dbp3, stronger effect = lower value
[20] = S. cerevisiae deletion strains, locus YGL086W, strain mad1, stronger effect = lower value
[21] = S. cerevisiae deletion strains, locus YGL248W, strain PDE1, stronger effect = lower value
[22] = S. cerevisiae deletion strains, locus YGR135W, strain pre9, stronger effect = lower value
[23] = S. cerevisiae deletion strains, locus YGR229C, strain SMI1, stronger effect = lower value
[24] = S. cerevisiae deletion strains, locus YGR252W, strain gcn5, stronger effect = lower value
[25] = S. cerevisiae deletion strains, locus YHR030C, strain SLT2, stronger effect = lower value
[26] = S. cerevisiae deletion strains, locus YHR079C, strain IRE1 (second series), stronger effect = lower value
[27] = S. cerevisiae deletion strains, locus YHR094C, strain hxt1, stronger effect = lower value
[28] = S. cerevisiae deletion strains, locus YHR129C, strain ARP1, stronger effect = lower value
[29] = S. cerevisiae deletion strains, locus YHR200W, strain rpn10, stronger effect = lower value
[30] = S. cerevisiae deletion strains, locus YIL066C, strain RNR3, stronger effect = lower value
[31] = S. cerevisiae deletion strains, locus YIL073C, strain SPO22, stronger effect = lower value
[32] = S. cerevisiae deletion strains, locus YIL125W, strain kgd1, stronger effect = lower value
[33] = S. cerevisiae deletion strains, locus YIR030C, strain dcg1, stronger effect = lower value
[34] = S. cerevisiae deletion strains, locus YJL095W, strain BCK1, stronger effect = lower value
[35] = S. cerevisiae deletion strains, locus YJL134W, strain LCB3, stronger effect = lower value
[36] = S. cerevisiae deletion strains, locus YJL168C, strain set2, stronger effect = lower value
[37] = S. cerevisiae deletion strains, locus YJL187C, strain SWE1 (second series), stronger effect = lower value
[38] = S. cerevisiae deletion strains, locus YJR043C, strain POL32, stronger effect = lower value
[39] = S. cerevisiae deletion strains, locus YKL009W, strain mrt4, stronger effect = lower value
[40] = S. cerevisiae deletion strains, locus YKL068W, stronger effect = lower value
[41] = S. cerevisiae deletion strains, locus YKL085W, strain MDH1 (second series), stronger effect = lower value
[42] = S. cerevisiae deletion strains, locus YKL085W, strain MDH1, stronger effect = lower value
[43] = S. cerevisiae deletion strains, locus YKR001C, strain vps1, stronger effect = lower value
[44] = S. cerevisiae deletion strains, locus YLR039C, strain RIC1, stronger effect = lower value
[45] = S. cerevisiae deletion strains, locus YLR058C, strain SHM2, stronger effect = lower value
[46] = S. cerevisiae deletion strains, locus YLR102C, strain apc9, stronger effect = lower value
[47] = S. cerevisiae deletion strains, locus YLR262C, strain YPT6, stronger effect = lower value
[48] = S. cerevisiae deletion strains, locus YLR268W, strain sec22, stronger effect = lower value
[49] = S. cerevisiae deletion strains, locus YLR330W, strain CHS5, stronger effect = lower value
[50] = S. cerevisiae deletion strains, locus YLR342W, strain FKS1 (second series), stronger effect = lower value
[51] = S. cerevisiae deletion strains, locus YLR371W, strain rom2, stronger effect = lower value
[52] = S. cerevisiae deletion strains, locus YLR418C, strain cdc73, stronger effect = lower value
[53] = S. cerevisiae deletion strains, locus YML016C, strain PPZ1, stronger effect = lower value
[54] = S. cerevisiae deletion strains, locus YML032C, strain rad52, stronger effect = lower value
[55] = S. cerevisiae deletion strains, locus YML124C, strain tub3, stronger effect = lower value
[56] = S. cerevisiae deletion strains, locus YMR078C, strain ctf18, stronger effect = lower value
[57] = S. cerevisiae deletion strains, locus YMR223W, strain ubp8, stronger effect = lower value
[58] = S. cerevisiae deletion strains, locus YMR263W, strain SAP30, stronger effect = lower value
[59] = S. cerevisiae deletion strains, locus YMR307W, strain GAS1, stronger effect = lower value
[60] = S. cerevisiae deletion strains, locus YNL067W, strain RPL9B, stronger effect = lower value
[61] = S. cerevisiae deletion strains, locus YNL233W, strain BNI4, stronger effect = lower value
[62] = S. cerevisiae deletion strains, locus YNL250W, strain rad50, stronger effect = lower value
[63] = S. cerevisiae deletion strains, locus YNL271C, strain bni1, stronger effect = lower value
[64] = S. cerevisiae deletion strains, locus YNL298W, strain CLA4, stronger effect = lower value
[65] = S. cerevisiae deletion strains, locus YNL307C, strain MCK1, stronger effect = lower value
[66] = S. cerevisiae deletion strains, locus YNR052C, strain pop2, stronger effect = lower value
[67] = S. cerevisiae deletion strains, locus YOL012C, strain htz1
[68] = S. cerevisiae deletion strains, locus YOL147C, strain pex11, stronger effect = lower value
[69] = S. cerevisiae deletion strains, locus YOR061W, strain CKA2, stronger effect = lower value
[70] = S. cerevisiae deletion strains, locus YOR069W, strain VPS5, stronger effect = lower value
[71] = S. cerevisiae deletion strains, locus YOR136W, strain idh2, stronger effect = lower value
[72] = S. cerevisiae deletion strains, locus YOR144C, strain elg1, stronger effect = lower value
[73] = S. cerevisiae deletion strains, locus YOR184W, strain ser1, stronger effect = lower value
[74] = S. cerevisiae deletion strains, locus YOR316C, strain cot1, stronger effect = lower value
[75] = S. cerevisiae deletion strains, locus YPL055C, strain LGE1, stronger effect = lower value
[76] = S. cerevisiae deletion strains, locus YPR119W, strain clb2, stronger effect = lower value
[77] = S. cerevisiae deletion strains, locus YPR141C, strain kar3, stronger effect = lower value
[78] = S. cerevisiae deletion strains, locus YPR163C, strain tif3, stronger effect = lower value
[79] = S. cerevisiae deletion strains, locus YPR167C, strain met16, stronger effect = lower value
[80] = S. cerevisiae deletion strains, strain wtn01, stronger effect = lower value
[81] = S. cerevisiae strains, strain wild type, stronger effect = lower value

Measured: normalized growth

O=C(O)c1cccnc1Nc1cccc(C(F)(F)F)c1
active: [7] 0.896 | [32] 0.919 | [40] 0.912 | [41] 0.916 | [42] 0.916 | [55] 0.933 | [63] 0.916 | [77] 0.895
inactive: S. cerevisiae deletion strains, locus YAL013W, strain DEP1, stronger effect = lower value 0.97 | S. cerevisiae deletion strains, locus YAL040C, strain CLN3, stronger effect = lower value 1.02 | [1] 0.922 | [2] 0.964 | [3] 0.944 | S. cerevisiae deletion strains, locus YCL061C, strain MRC1 (second series), stronger effect = lower value 1 | [4] 0.984 | [5] 0.999 | [6] 0.981 | S. cerevisiae deletion strains, locus YDL134C, strain PPH21, stronger effect = lower value 0.946 | [8] 0.942 | [9] 0.967 | [10] 0.975 | [11] 0.968 | [12] 0.953 | S. cerevisiae deletion strains, locus YDR363W, strain ESC2, stronger effect = lower value 1 | [13] 0.941 | [14] 0.963 | [15] 0.972 | S. cerevisiae deletion strains, locus YER002W, strain NOP16, stronger effect = lower value 0.973 | [16] 0.954 | [17] 0.931 | [18] 0.957 | [19] 0.943 | [20] 0.963 | [21] 0.989 | [22] 0.95 | [23] 0.978 | [24] 0.911 | [25] 0.949 | [26] 0.942 | [27] 0.941 | [28] 0.953 | [29] 0.945 | [30] 0.973 | [31] 0.954 | [33] 0.939 | [34] 0.996 | [35] 0.953 | [36] 0.941 | [37] 1 | [38] 0.991 | S. cerevisiae deletion strains, locus YJR075W, strain HOC1, stronger effect = lower value 0.981 and 1.02 | [39] 0.944 | S. cerevisiae deletion strains, locus YKL190W, strain CNB1, stronger effect = lower value 0.979 | [43] 0.949 | [44] 0.966 | [45] 0.969 | [46] 0.938 | [47] 0.975 | [48] 0.978 | [49] 0.943 | [50] 0.936 | [51] 0.951 | [52] 0.909 | [53] 0.967 | [54] 0.966 | [56] 0.945 | [57] 0.958 | [58] 0.973 | [59] 0.881 | [60] 1.02 | S. cerevisiae deletion strains, locus YNL153C, strain GIM3, stronger effect = lower value 0.991 | S. cerevisiae deletion strains, locus YNL175C, strain NOP13, stronger effect = lower value 0.981 | S. cerevisiae deletion strains, locus YNL197C, strain WHI3, stronger effect = lower value 1 | S. cerevisiae deletion strains, locus YNL224C, strain SQS1, stronger effect = lower value 0.969 | [61] 0.988 | [62] 0.9 | [64] 0.942 | [65] 0.937 | S. cerevisiae deletion strains, locus YNL322C, strain KRE1, stronger effect = lower value 0.969 and 1.02 | [66] 0.949 | S. cerevisiae deletion strains, locus YOL006C, strain TOP1, stronger effect = lower value 0.99 | [67] 1.13 | [68] 0.935 | [69] 0.974 | [70] 0.956 | S. cerevisiae deletion strains, locus YOR083W, strain WHI5 (second series), stronger effect = lower value 0.992 | [71] 0.98 | [72] 0.944 | [73] 0.968 | [74] 0.931 | [75] 1.04 and 1.01 | [76] 0.934 | [78] 0.95 | [79] 0.938 | [80] 0.957 | [81] 0.981

CNc1ccccc1C(=O)O
inactive: [1] 0.955 | [2] 1 | [3] 1.01 | [4] 1.02 | [5] 1.03 | [6] 1.02 | [7] 1 | [8] 0.996 | [9] 1 | [10] 0.997 | [11] 1.05 | [12] 0.998 | [13] 1 | [14] 1.02 | [15] 1 | [16] 1.02 | [17] 0.973 | [18] 1 | [19] 0.981 | [20] 0.989 | [21] 1.03 | [22] 1 | [23] 1 | [24] 1.02 | [25] 1.01 and 0.862 | [26] 0.986 | S. cerevisiae deletion strains, locus YHR079C, strain IRE1, stronger effect = lower value 0.873 | [27] 1 | [28] 1.01 | [29] 1.01 | [30] 1.04 | [31] 1.09 | [32] 0.969 | [33] 1.01 | [35] 1 | [36] 0.996 | [37] 1.02 | [38] 1.01 | S. cerevisiae deletion strains, locus YJR066W, strain TOR1, stronger effect = lower value 0.842 | [39] 0.972 | [40] 0.967 | [41] 0.985 | [42] 0.985 | [43] 1 | [44] 1.03 | [45] 1.02 | [46] 1 | [47] 1.06 | [48] 0.993 | [49] 1.02 | [50] 1.02 | [51] 0.995 | [52] 1.08 | [53] 1.01 | [54] 1.02 | [55] 1.01 | [56] 1 | [57] 1.01 | [58] 1.02 | [59] 1.08 | [60] 1.01 | [61] 1.02 | [62] 0.994 | [63] 0.989 | [64] 1.01 | [65] 0.993 | [66] 1 | [67] 1.68 | [68] 0.999 | [69] 1.01 | [70] 1.01 | [71] 1.01 | [72] 0.994 | [73] 1.01 | S. cerevisiae deletion strains, locus YOR231W, strain MKK1, stronger effect = lower value 0.884 | [74] 1.01 | [75] 1.04 | S. cerevisiae deletion strains, locus YPL241C, strain CIN2, stronger effect = lower value 0.999 | S. cerevisiae deletion strains, locus YPL256C, strain CLN2, stronger effect = lower value 0.838 | [76] 0.995 | [77] 0.968 | [78] 0.998 | [79] 1.02 | [80] 1.01 | [81] 1.01
1.05 (inactive) and 0.875 (active): [34]
active: S. cerevisiae deletion strains, locus YLR113W, strain HOG1, stronger effect = lower value 0.78 | S. cerevisiae deletion strains, locus YNL183C, strain NPR1, stronger effect = lower value 0.822
